NSD2 HMT inh: NSD2 histone methyltransferase inhibitors, primary screen, biochemical, AlphaScreen, single concentration, set 2; Histone-lysine N-methyltransferase NSD2 (Homo sapiens), O96028; NSD2 peptide methylation, 120 min; inhibition, % at 12.5 µM; 0.54% of 310,000 active; AID 743445, 2014; in the data active = inhibition above about 50%
N-glyco inh: increase of ERlucT glycosylation luciferase signal, primary screen, N-linked glycosylation inhibitor project, D54 ERlucT cells, luminescence, set 2. D54 ERlucT glycosylation luciferase reporter, 24 h; percent of 100 nM tunicamycin response. reporter increase, % at 12.5 µM. 0.23% of 360,000 active;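 active = mean luciferase reporter signal, scaled so untreated is 0 and the glycosylation-blocking control 100, at or above a set limit in every replicate; inconclusive = mean reaches the limit but not every replicate does; inactive = mean below the limit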;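 also: luciferase carries N-glycosylation sites so blocking glycosylation raises the light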
Vif inh: HIV Vif self-association inhibitors, primary screen, imaging, HEK293T, single point; 0.35% of 340,000 active; AID 602346, 2012; HEK293T cells, Vif self-association by quenched fluorescence, 24 h; inhibition, % at 7.49 µM; in the data active = inhibition above about 50%, passing the limit was not always enough; inconclusive = no clear call, values can overlap the other calls; inactive = below about 31%
CaV13 FRET inh: Disruptors of the CACNA1D IQ motif to Ca2+-dependent inactivation inhibitor domain association, primary screening, Förster resonance energy transfer in intact living …. AID 743397. 0.098% of 340,000 active. inhibition, % at 12.3 µM. HEK cells, CFP/YFP FRET ICDI-IQ, plate reader, 10 min; percent FRET-ratio fall versus neutral wells;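 active = mean replicate inhibition of at least 30% and at least 1% of replicates passing that level; inconclusive = only one of the two criteria is met; inactive = neither criterion is met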
ATG4B inhibitor: ATG4B protease inhibitors, primary screen, biochemical, fluorescence, uHTS; Cysteine protease ATG4B (Homo sapiens), Q9Y4P1; ATG4B cleavage of LC3-PLA2, NBD-HPC fluorescence, 1 h; inhibition, % at 8.33 µM; 0.51% of 340,000 active; AID 504462, 2011; in the data active = inhibition above about 40%
DSG3 Ab inh: inhibitors of pemphigus antibody binding to DSG3, primary screen, biochemical, bead-based, flow cytometry, scFv-GFP; DSG3-coupled beads, scFv-anti-DSG3-GFP binding; stronger effect = lower value; binding (percent of control), % at 10 µM; 0.48% of 310,000 active; AID 588358, 2011;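 active = binding more than 3 SD below its plate's average and above zero; inconclusive = below that plate limit but binding exactly zero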;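 also: hits lower antibody fragment binding to DSG3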
Target sequence (P32926 whole entry, looked up, the tested form may be a part): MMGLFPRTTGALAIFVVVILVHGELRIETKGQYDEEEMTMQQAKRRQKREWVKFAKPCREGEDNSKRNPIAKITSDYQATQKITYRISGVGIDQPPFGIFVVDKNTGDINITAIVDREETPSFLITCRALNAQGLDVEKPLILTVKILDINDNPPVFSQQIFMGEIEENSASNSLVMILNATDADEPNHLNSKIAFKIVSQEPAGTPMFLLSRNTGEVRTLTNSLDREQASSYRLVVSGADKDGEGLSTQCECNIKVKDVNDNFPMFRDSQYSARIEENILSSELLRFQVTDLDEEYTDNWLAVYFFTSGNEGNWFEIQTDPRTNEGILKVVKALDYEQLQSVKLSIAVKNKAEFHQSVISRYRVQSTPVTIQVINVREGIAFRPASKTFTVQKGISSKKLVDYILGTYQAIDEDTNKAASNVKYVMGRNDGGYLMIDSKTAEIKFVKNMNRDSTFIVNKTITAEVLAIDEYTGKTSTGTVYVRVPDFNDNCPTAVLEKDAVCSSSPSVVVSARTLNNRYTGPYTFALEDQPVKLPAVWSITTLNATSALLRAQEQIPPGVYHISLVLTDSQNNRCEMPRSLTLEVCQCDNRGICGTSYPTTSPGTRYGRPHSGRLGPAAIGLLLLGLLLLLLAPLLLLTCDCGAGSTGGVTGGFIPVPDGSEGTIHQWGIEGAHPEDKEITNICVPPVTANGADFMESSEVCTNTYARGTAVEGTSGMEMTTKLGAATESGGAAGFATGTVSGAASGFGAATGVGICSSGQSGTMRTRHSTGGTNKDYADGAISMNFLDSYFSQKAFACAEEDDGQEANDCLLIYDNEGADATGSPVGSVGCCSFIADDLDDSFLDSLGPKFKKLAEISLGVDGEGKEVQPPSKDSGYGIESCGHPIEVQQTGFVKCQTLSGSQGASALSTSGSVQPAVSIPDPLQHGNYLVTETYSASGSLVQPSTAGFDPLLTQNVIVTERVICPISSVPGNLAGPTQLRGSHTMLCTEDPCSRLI
Hits are given with their value; n = inactive; u = inconclusive; x = no result shown; + = active, no number. Shown are actives, neighbours in structure and some others; about 1.9% of the full set was active somewhere.

SMILES | NSD2 HMT inh | N-glyco inh | Vif inh | CaV13 FRET inh | ATG4B inhibitor | DSG3 Ab inh
Cc1ccc(N2C(=O)/C(=C/c3cccnc3)SC2=S)cc1 | n | n | x | n | n | 88
COC(=O)c1ccc(NC(=O)c2cc(-c3ccccn3)nc3ccccc23)cc1 | n | n | 62 | n | n | 4.9
CC1=CC(=C(C#N)C#N)C=C(C)N1CCN1CCN(C(=O)Nc2ccc(Cl)c(Cl)c2)CC1 | n | n | n | n | n | n
Cc1ccc(NC(=O)CCCN2C(=O)/C(=C/C=C/c3ccccc3)SC2=S)cc1 | n | n | n | n | n | 85
Cc1cc(NC(=O)c2ccccc2)n(-c2nc3ccccc3[nH]2)n1 | n | n | n | n | n | n
COc1ccc(OC[C@@H](O)CNC(=O)c2cccc3c2C(=O)c2ccc(-c4ccc(F)cc4OCc4ccccc4)cc2S3(=O)=O)cc1 | x | n | n | x | n | 60
CCCc1nnc(NC(=O)CN2C(=O)c3ccccc3C2=O)s1 | n | n | n | n | n | n
CCOC(=O)c1ccc(NC(=O)Cn2ncc(Cl)c(Cl)c2=O)cc1 | n | n | n | n | n | n
CCC(C)NC(=O)Cn1c(COc2ccc(Cl)cc2Cl)nc2ccccc21 (stereo not drawn) | n | n | n | n | n | -1.1
COc1cc(C)cc(C(=O)C=Cc2ccccc2)c1O | n | 31 | n | n | n | n
Cc1nc2ccc(C(=O)NCCc3c[nH]c4ccccc34)cn2c1N(C)C(=O)CCc1ccccc1 | n | n | 54 | n | x | x
CC(=O)Nc1ccc(-c2cc(-c3ccc(NC(C)=O)cc3)nc(-c3ccccc3)n2)cc1 | n | n | n | n | n | n
CC(C)(C)[C@H]1CCC(=O)N([C@H](CSc2ccc(Br)cc2)Cc2ccccc2)CC1 | x | n | n | n | n | n
CCN1CCN(CCCN(Cc2ccco2)C(=S)Nc2ccccc2Cl)CC1 | n | n | n | n | n | n
CCn1nnnc1SCC(=O)NC1CCCC1 | n | n | n | n | n | n
COC(=O)N/N=C/c1ccccc1OCc1ccccc1 | n | n | n | n | n | n
O=C(Nc1ccnc(-c2cccnc2)n1)c1cccs1 | n | n | 119.3 | n | n | n
CCc1ccc(OC2(C)CCN(Cc3ccccc3OC(F)F)C2)cc1 (stereo not drawn) | n | n | 73.3 | n | x | x
COc1ccc(C(=O)Nc2c(Cl)cc(Cl)cc2C(=O)N2CCOCC2)cc1 | n | n | 65.1 | n | n | n
COc1ccc(N(CC(=O)NCc2cccnc2)S(=O)(=O)c2ccccc2)c(OC)c1 | x | n | n | n | n | x
NC(=O)c1nsc(C(=O)N(Cc2cccnc2)C(C(=O)NCc2ccc(F)cc2)c2ccc(O)cc2)c1N (stereo not drawn) | n | n | 51 | n | n | n
Nc1c(C(=O)Nc2ccc3c(c2)OCCO3)nnn1Cc1ccc(F)cc1 | n | n | n | n | n | n
COC(=O)c1ccc(C(=O)OC)c(NC(=O)COC(=O)C23CC4CC(CC(O)(C4)C2)C3)c1 | n | n | 52 | x | n | n
Cc1cc(/C=N/n2cnnc2)c(C)n1-c1ccc(Cl)cc1Cl | x | n | n | x | n | n
O=C1c2cc(Br)ccc2N(Cc2ccc(Br)cc2)S(=O)(=O)C1c1cc(Cl)c(Cl)cc1[N+](=O)[O-] (stereo not drawn) | x | n | n | x | 68.2 | x
CCOC(=O)C1=CCN(S(=O)(=O)c2ccc(F)cc2)C1c1ccccc1 (stereo not drawn) | x | n | x | n | x | x
CN(c1ccccc1C(=O)NC1CC2CCC1C2)S(=O)(=O)c1ccccc1 (stereo not drawn) | n | n | n | n | n | 38
Cc1cccc(C)c1NC(=O)C(c1ccccc1)n1c(=O)c(-c2ccco2)nc2ccccc21 (stereo not drawn) | x | x | x | n | x | x
